# Assay outcomes as filed in PubChem.
# M1 antag – antagonists of rat M1 muscarinic receptor; 64,000 tested, 3.4% active; AID 628; P08482; B-score at 10 µM; CHO-M1 cells, Fluo-4 calcium, ACh EC80 antagonist mode; stronger effect = lower value;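 active means calcium fluorescence response, raw or row-and-column corrected B-score, differing from the plate sample mean either way at a set confidence level, mostly lower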
# A340 absorber – compounds absorbing at 340 nm | compound absorbance at 340 nm, fold over control | fold change at 10 µM | 65,000 tested, under 10 active | AID 708;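 active means at 10 µM dose, initial 340 nm absorbance at least 2 fold that of control wells; inactive means change under 2 fold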;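 further: initial absorbance extrapolated from kinetic A340 decline of NADH oxidation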
# BAP1 block – blocks human BAP1 ubiquitin-AMC hydrolysis; Q92560; recombinant BAP1, Ub-AMC hydrolysis fluorescence kinetic; stronger effect = lower value; calls only at 20 µM; 72,000 tested, 0.48% active;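 active means activity remaining at or below 50% of control, provided the compound also passes the data quality filters; inactive means the rest, including low values that fail the filters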;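 further: 100% = DMSO wells rate and 0% = substrate alone blank rate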
# Fluor 339 460 – intrinsic fluorescence of library compounds, ex339/em460 – biochemical, MLSMR library, data from DPM-DC assay, artefact control, profiling panel | fluorescence fold increase at 10 µM | AID 709 | compound autofluorescence, ex339/em460 nm, NADH buffer; stronger effect = higher value; 1 = no-compound wells, NADH background | 65,000 tested, 5.5% active;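 active means at 10 µM, mean starting fluorescence two-fold or more over control wells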;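 further: signal is the first read of a kinetic run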
# WNV NS2B-NS3 inh – WNV NS2B-NS3 proteinase inhibition. WNV NS2B-NS3 protease, fluorogenic substrate Ex360/Em465; stronger effect = lower value. z-score (concentration not given with the values). 65,000 tested, 0.18% active. AID 577; in the data active means z-score below about -3
# M1 ag – M1 muscarinic receptor agonism | CHO-M1 cells, Fluo-4 calcium fluorescence, agonist mode; stronger effect = higher value | 64,000 tested, 3% active | B-score at 10 µM;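 active means fluorescence rise, raw or as B-score row- and column-corrected plate score, outside the 99.7% band of its plate's samples, either direction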
# M1 ag confirm – confirmation of rat M1 muscarinic receptor agonists; shares compounds with M1 ag; CHO-M1 cells, Fluo-4 calcium fluorescence, agonist mode; actives lie on both sides; fluorescence change (max-min) at 10 µM; 1,700 tested, 19% active;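 active means fluorescence change differs from the solvent-only DMSO control mean at a set confidence level in both duplicate runs; inconclusive means differs from solvent-only control mean in just one of two runs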;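 further: an EC20 dose of acetylcholine follows compound addition during the same imaging run; raw fluorescence intensity difference in instrument units with no normalization to controls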
# M4 agonist ctr – rat M4 muscarinic agonism, M1 counter-screen; CHO M4/Gqi5 cells, Fluo-4 calcium fluorescence, agonist mode; actives lie on both sides; 1,700 tested, 9% active; shares compounds with M1 ag; AID 1741; fluorescence change (max-min) at 10 µM;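 active means fluorescence change differing from the plate's solvent-only control wells at 99.7% confidence in both duplicates, whether higher or lower; inconclusive means differs from solvent controls in only one of two duplicates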
# Target sequence (P08485 whole entry, looked up): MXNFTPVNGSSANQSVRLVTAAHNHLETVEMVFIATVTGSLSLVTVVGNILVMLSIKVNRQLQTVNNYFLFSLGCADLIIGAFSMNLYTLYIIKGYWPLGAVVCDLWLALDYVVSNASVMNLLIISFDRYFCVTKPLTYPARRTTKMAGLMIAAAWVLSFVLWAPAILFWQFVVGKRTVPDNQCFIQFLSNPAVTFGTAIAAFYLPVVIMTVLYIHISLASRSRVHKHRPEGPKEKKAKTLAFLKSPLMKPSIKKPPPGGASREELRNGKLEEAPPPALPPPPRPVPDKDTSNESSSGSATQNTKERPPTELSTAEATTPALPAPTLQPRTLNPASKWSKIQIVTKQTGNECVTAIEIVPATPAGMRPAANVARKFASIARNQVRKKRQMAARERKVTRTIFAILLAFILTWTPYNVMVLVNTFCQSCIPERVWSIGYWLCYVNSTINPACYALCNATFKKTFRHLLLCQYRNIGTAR
# Numbers without * were called inactive; i = inactive; u = inconclusive; x = no result shown. A selection: hits, their analogues and other compounds. The true share with any hit is near 9.7%.
SMILES,M1 antag,A340 absorber,BAP1 block,Fluor 339 460,WNV NS2B-NS3 inh,M1 ag,M1 ag confirm,M4 agonist ctr
COc1ccc(NC(=O)CSc2nnc(-c3ccccc3)n2Cc2ccco2)c(OC)c1,0.016,1,i,1.1,1.2,1.1,x,x
CCOC(=O)C1CCCN(c2nc3ccccc3nc2C(C#N)C(=O)OCCOC)C1 (stereo not given),-0.83,1,i,1.2,-0.43,6.8*,-7,-28
CC(C(=O)NCC1CCCO1)n1cccc1C(=O)c1ccccc1 (stereo not given),2.3*,1.1,i,1,0.01,21*,-10,u
COc1ccc(-c2nc(-c3ccc(NC(=O)c4ccncc4)cc3)no2)cc1OC,-0.013,1.1,i,1.1,0.95,3.8*,-21,-8.7
CC1Cc2nc(SCC(N)=O)n(Cc3ccccc3)c(=O)c2S1 (stereo not given),-0.73,1,i,1,-0.45,0.27,x,x
O=C1N2CCCc3cccc(c32)C12Nc1ccccc1S2 (stereo not given),0.14,1.1,i,1.1,-0.36,-0.016,x,x
Cc1cc(C(=O)NCCN2CCCCC2C)n(-c2ccccc2)n1 (stereo not given),0.016,0.98,i,1,0.42,0.58,x,x
N#Cc1c(NC(=O)c2cnn3c2NC(c2cccs2)CC3C(F)(F)F)sc2c1CCCC2 (stereo not given),x,x,i,x,x,x,x,x
CC1=C(C(=O)OC(C)C)C(c2coc3ccc(Cl)cc3c2=O)C2=C(CCCC2=O)N1 (stereo not given),x,x,i,x,x,x,x,x
Cc1cccc(NC(=O)c2cc(N3CCOCC3)nc3ccccc23)c1,0.46,1,i,1.9,-1.6,-0.41,x,x
Cc1cc(NC(=O)COc2ncnc3sc(C)c(C)c23)no1,0.45,0.98,i,1,0.41,15*,-11,-16
Cn1nc(-c2ccc(OCC(=O)Nc3cccnc3)cc2)c2ccccc2c1=O,-0.59,1.1,i,1.1,-0.97,6.2*,u,-38
Cc1nn2c(-c3cccc(NC(=O)c4ccco4)c3)nnc2c2ccccc12,-1,1,i,1.2,1.9,5.8*,-16,u
CCN1CC=C2C(C#N)=C(N)C(C#N)(C#N)[C@H](c3cccc(OC)c3OC)[C@H]2C1,-1.8,1,i,1.6,0.15,271*,307*,u
CCOc1cccc(C(=O)Nc2nc(-c3ccc(S(=O)(=O)N4CCOCC4)cc3)cs2)c1,-0.47,1.1,x,1.4,0.56,3.7*,-26,-24
Cc1c(N=Cc2nn(-c3ccccc3)cc2-c2ccccc2)c(=O)n(-c2ccccc2)n1C,x,x,i,x,x,x,x,x
COc1ccc(CC(CC(=O)O)C(=O)Nc2ccc(Cl)cc2)cc1 (stereo not given),x,x,i,x,x,x,x,x
CN(C)c1ccc(N/C=C/C(=O)c2ccccc2)cc1,-0.065,1.1,x,1.1,-1.3,2.5*,u,-8.6
CCN(CC)S(=O)(=O)c1ccc2oc(SCC3CN=C(c4ccc(OC)cc4)S3)nc2c1 (stereo not given),-0.81,1,x,1.3,0.99,8.1*,-32*,u
CC(=O)c1n[nH]nc1NC(=O)c1ccccc1,0.47,0.98,i,1,-0.27,2.8*,u,-40
CC1(C)NC(=O)N(CC(O)COc2ccccc2C(=O)Nc2ccccc2)C1=O (stereo not given),-2.4,1,i,1.1,0.82,5.4*,u,-42
O=C(Nc1ncc(S(=O)(=O)c2ccc([N+](=O)[O-])cc2)s1)c1ccc(-c2ccccc2)cc1,x,x,i,x,x,x,x,x
Cc1ccc2nc(Nc3ccc4[nH]c(=O)[nH]c4c3)c(-n3nc(C)cc3C)nc2c1,0.29,1.1,i,1.2,-1.4,20*,-23*,-53
Cc1ccc(S(=O)(=O)NCCCCCC(=O)N(C)C)cc1,-0.82,1,i,1,-0.89,-0.22,x,x
Cc1ccc(-c2nnc(N3CCN(c4ccccn4)CC3)c3ccccc23)cc1,-3.5*,1.1,i,1.1,0.43,2*,u,-53
SMILES,M1 antag,A340 absorber,BAP1 block,Fluor 339 460,WNV NS2B-NS3 inh,M1 ag,M1 ag confirm,M4 agonist ctr
Cn1c(=O)c2c(SCC(=O)c3ccccc3)nc(C3CC3)nc2n(C)c1=O,-1,1,i,1.1,1.5,2.7*,-13,-44
COc1ccc(N2C(=O)CC(Sc3nc(C)c4c(n3)CCCC4)C2=O)cc1 (stereo not given),0.24,0.97,i,1.1,-0.59,2.2*,-6,-13
COc1ccc2[nH]c(=O)c(CN(Cc3cccnc3)C(=O)Nc3ccccc3)cc2c1,-1,1.1,x,2.5*,-0.37,3.5*,-28*,u
Cc1ccc(C(=O)CSc2nc3sc(C)c(C)c3c(=O)[nH]2)cc1C,x,x,i,x,x,x,x,x
COc1ccc(C2=CC(c3ccc(Cl)cc3)n3cnnc3N2)cc1OC (stereo not given),-0.38,1,x,1.3,1,6.8*,223*,190*
CCOC(=O)N1C(=O)c2cc(OC)ccc2S1(=O)=O,-0.00031,1,i,1.2,0.41,3.2*,u,u
CCOC(=O)c1oc2ccccc2c1NC(=O)c1ccccc1OC,0.32,1,i,1.5,-0.93,1.1,x,x
Nc1nc(F)cc(Oc2ccc(F)cc2)n1,x,x,i,x,x,x,x,x
CC(C)n1nc(C(=O)OCC(=O)N(C)C2CCS(=O)(=O)C2)c2ccccc2c1=O (stereo not given),1,1,i,1.2,1.1,10*,-11,-39
CCCn1cnc2c(c1=O)c1nc3ccccc3nc1n2Cc1ccccc1OC,-0.27,1,i,1.1,1,0.063,x,x
CCCOC(=O)c1ccc(OCC(O)Cn2c(C)nc3ccccc32)cc1 (stereo not given),-0.29,1,i,1,0.8,5.7*,u,-84
Cc1cccc(NC2=C(Cl)C(=O)N(c3ccc(C)cc3C)C2=O)c1,x,x,i,x,x,x,x,x
COc1ccccc1N1CCN(C(=O)CSc2nc3ccccc3c(=O)n2CC2CCCO2)CC1 (stereo not given),-2.6,1.1,i,1.1,-0.15,9.7*,-1.5,-6.2
Cc1cc(NC(=O)CSc2ccc3nnc(-c4ccc(F)cc4)n3n2)no1,-0.021,1,i,2,-0.42,-0.23,x,x
COc1cccc(-c2nn(C)c3sc(C(=O)NCc4ccc(C)o4)cc23)c1,0.017,1,i,1.7,-0.7,-0.49,x,x
